Abs 340nm = absorbance at 340 nm. fold change at 10 µM. 65,000 tested, under 10 active. compound absorbance at 340 nm, fold over control;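 active means at 10 µM dose, initial 340 nm absorbance at least 2 fold that of control wells; inactive means change under 2 fold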;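 further: initial absorbance extrapolated from kinetic A340 decline of NADH oxidation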
Spn DPM-DC inh = inhibitors of Streptococcus pneumoniae diphosphomevalonate decarboxylase. purified DPM-DC, PK/LDH coupled NADH fluorescence. hit rate 0.49% among 65,000. AID 556. calls only at 10 µM;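 active means the 320 compounds with the highest percent inhibition in the single-dose primary screen, excluding strongly autofluorescent ones, cut at about 32% in these data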;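 further: kinetic rate of NADH fluorescence loss reporting ADP formed by the decarboxylase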
Fluor 339 460 = intrinsic fluorescence of library compounds, ex339/em460 – biochemical, MLSMR library, data from DPM-DC assay, artefact control, profiling panel; hit rate 5.5% among 65,000; compound autofluorescence, ex339/em460 nm, NADH buffer; hits give high values; 1 = no-compound wells, NADH background; AID 709; fluorescence fold increase at 10 µM;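 active means at 10 µM, mean starting fluorescence two-fold or more over control wells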;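 further: signal is the first read of a kinetic run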
Spn PMK inh = S. pneumoniae PMK inhibition | inhibition, % at 10 µM | AID 539 | hit rate 0.49% among 65,000 | purified PMK, PK/LDH-coupled NADH absorbance 340 nm;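 active means top-ranked compounds by inhibition in the single 10 µM screen, taking a fixed number of the strongest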
NADH enzymes = inhibitors of enzymes used to reach an NAD/NADH endpoint; coupled PK/LDH NADH assays, four targets; IC50, µM (top dose mostly 10 µM); hit rate 0.02% among 65,000;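 active means single-dose screening hits from any of four coupled enzyme assays that gave an IC50 when retested across doses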;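 further: the DPM-DC format reads NADH fluorescence rather than 340 nm absorbance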
Spn MK inh = inhibitors of Streptococcus pneumoniae mevalonate kinase | purified MK, PK/LDH-coupled NADH absorbance 340 nm | inhibition, % at 10 µM | hit rate 0.48% among 65,000 | AID 555;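 active means ranked among the strongest by inhibition in the single 10 µM screen, a fixed top-ranked set picked for dose follow-up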
Numbers stand for hits; . = inactive; / = no result given; + = active, no number; [ ] = remark or other dose. A selection: hits, their analogues and other compounds. The true share with any hit is near 6.5%.

SMILES	Abs 340nm	Spn DPM-DC inh	Fluor 339 460	Spn PMK inh	NADH enzymes	Spn MK inh
CCCCC(C(=O)NCCC(C)C)N(CCCN1CCOCC1)C(=O)c1snc(C(N)=O)c1N (stereo not drawn)	.	.	2.1	.	.	.
O=C(CCSc1nc(-c2ccco2)cc(C(F)(F)F)n1)N1CCN(c2ccccc2)CC1	.	.	.	.	.	.
CC(/C=N/n1cnnc1)=C\c1ccco1	.	+	.	.	3441µM	.
COc1cc(C2C(C#N)=C(C)NC3=C2C(=O)CC(C)(C)C3)ccc1OCCO (stereo not drawn)	.	.	.	.	.	.
O=C(Nc1ccc2oc(-c3cccnc3)nc2c1)c1cccnc1	.	.	.	.	.	.
CN(C)C(=O)COc1ccc2cc(-c3ccccc3)c(=O)oc2c1	.	/	3	.	.	.
C=CCn1c(N)c(C(=O)NCCC2=CCCCC2)sc1=S	.	.	.	.	.	.
CCN(CC)CCN(Cc1cc2cc3c(cc2[nH]c1=O)OCCO3)C(=O)NC1CCCCC1	.	/	3.81	.	.	.
CCOC(=O)CSC1=Nc2ccccc2C2=NC(CC(=O)NCc3ccccc3)C(=O)N12 (stereo not drawn)	.	.	3	.	.	.
Clc1c(CSc2nc3ccccc3o2)nc2ccccn12	.	.	.	.	.	.
Cc1csc(NC(=O)C2CCCO2)n1 (stereo not drawn)	.	.	.	.	.	.
O=C(O)c1ccccc1NS(=O)(=O)c1ccc2c3c(cccc13)C(=O)N2	.	.	.	.	.	.
CCn1c2ccccc2c2nc3ccccc3nc21	.	/	.	.	.	.
Cc1nc(Cc2nnc(SCc3nc(N)nc(Nc4ccccc4C)n3)o2)cs1	.	.	.	.	.	.
CCOC(=O)CSC1=Nc2ccccc2C2=NC(CC(=O)NCc3cccs3)C(=O)N12 (stereo not drawn)	.	.	.	.	.	.
COc1ccc(-c2nnc(-c3ccc(N)cc3)o2)cc1	.	/	2.92	.	.	.
O=C(Cn1ncn2c(cc3ccccc32)c1=O)NCc1ccco1	.	.	.	.	.	.
CCOc1cc(N2CCOCC2)c(OCC)cc1NC(=O)CN1CCc2ccccc2C1	.	.	.	.	.	73
Cc1cc(C)n(-c2ccc(C(=O)Nc3nc4ccccc4s3)cc2)n1	.	.	3.3	.	.	.
Cc1cc(C)n(CCc2nc3c4ccccc4n(CC(=O)Nc4ccc(Cl)cc4F)c(=O)n3n2)n1	.	.	.	.	.	.
CC(Sc1nnnn1-c1ccccc1)C(=O)Nc1ccc(Cl)cn1 (stereo not drawn)	.	.	.	.	.	.
Cc1ccc(S(=O)(=O)c2c(N)n(NC(=O)C3CC3)c3nc4ccccc4nc23)cc1	.	/	3.75	.	.	.
O=C(Nc1cc(Cl)ccc1O)c1cc2n(n1)C(C(F)(F)F)CC(c1ccc3c(c1)OCO3)N2 (stereo not drawn)	.	.	.	.	.	.
Cc1nn(-c2ccccc2)c2sc(C(=O)OC3CCOC3=O)cc12 (stereo not drawn)	.	/	4.95	.	.	.
CC1=C(C)C(=O)NC(Nc2nc(C)c3cc(C)cc(C)c3n2)N1 (stereo not drawn)	.	.	.	.	.	.
SMILES	Abs 340nm	Spn DPM-DC inh	Fluor 339 460	Spn PMK inh	NADH enzymes	Spn MK inh
Cc1nn(Cc2ccccc2)c(C)c1NC(=O)CSc1nnc(-c2cc(Cl)ccc2O)n1C	.	.	.	.	.	.
CCOCCCn1cnc2c(c1=O)c1nc3ccccc3nc1n2-c1ccc(C)cc1	.	.	.	.	.	.
COc1oc(-c2ccccc2)nc1C(F)(F)F	.	.	.	.	.	.
O=C(NCc1ccco1)c1cnn2c(C(F)(F)F)cc(-c3cccs3)nc12	.	.	2.3	.	.	.
c1ccc2sc(SN3CCOCC3)nc2c1	.	.	.	.	.	.
COc1ccc(N=c2oc3cc(O)ccc3cc2C(=O)NCC2CCCO2)c(OC)c1 (stereo not drawn)	.	/	3.8	.	.	.
COC(=O)CSc1nnc2c3c4c(sc3nc(-n3nc(C)cc3C)n12)COC(C)(C)C4	.	.	2.72	.	.	.
COc1cc2c(cc1OC)CN(C(=O)CSc1nnc3scc(-c4ccccc4)n13)CC2	.	+	.	.	.	.
O=C(O)CCCC(=O)N1CCN(C(c2ccccc2)c2ccccc2)CC1	.	.	.	.	.	.
O=C(c1cccn2c(=O)c3ccc(Cl)cc3nc12)N1CCN(Cc2ccc3c(c2)OCO3)CC1	.	/	4.9	.	.	.
CCc1c(C(=O)Nc2ccc(S(=O)(=O)N3CCOCC3)cc2)csc1C	.	.	.	.	.	.
CCN(CC)CC(=O)Nc1ccc(-c2nc3cc(NC(=O)CN(CC)CC)ccc3o2)cc1	.	/	3	.	.	.
O=C(CCc1nc2ccccc2c(=O)[nH]1)OCC(=O)N1CCN(S(=O)(=O)c2ccccc2)CC1	.	.	.	28.0	.	.
CCc1c(C)c2cc(Cl)c(O)c(CN(CC)CC)c2oc1=O	.	/	3.7	.	.	.
Cc1nnc(SCCN2CCOCC2)n1C	.	.	.	.	.	52
CCOC(=O)N1CCC(NC(=O)Cn2c3c(c(-c4ccccc4Cl)cc2=O)CCC3)CC1	.	/	2.2	.	.	.
Cc1cc(N2CCC(C)CC2)n2ncc(-c3ccccc3)c2n1	.	.	3	.	.	.
CCOc1cc(N2CCOCC2)c(OCC)cc1NC(=O)Cc1ccc(OC)c(OC)c1	.	.	.	26	.	.
O=c1[nH]c(NCCO)nc2c1C1(CCCCC1)Cc1ccccc1-2	.	/	3.88	.	.	.
CCOC(=O)c1nn(-c2ccccc2)c(C(=O)OCC)c1N	.	/	3.8	.	.	.
O=C1CCNc2cc3ccccc3cc21	.	/	2	.	.	.
COc1ccccc1N1CCN(CC(=O)Nc2cc(C)nn2-c2nc(C)cc(C)n2)CC1	.	.	.	.	.	.
CCn1c(SCC(=O)O)nnc1C1CCCCC1	.	.	.	.	.	.
N#Cc1cc2c(nc1SCc1cccnc1)CCCCC2	.	.	.	.	.	.
CCC1CC2(C)NC(=O)c3c(sc4c3CC(C)(C)OC4)N2C1=O (stereo not drawn)	.	/	2.3	.	.	.
COc1cccc(OC)c1C(=O)N1CCN(Cc2ccccc2C)CC1	.	.	.	.	.	48
Cc1noc(C)c1C(=O)OCC(=O)c1cc(C)n(Cc2ccccc2Cl)c1C	.	.	.	.	.	.
Cc1ccc(-c2nnc3ccc(SCC(=O)N4CCCCC4)nn23)cc1	.	.	.	.	.	.
Cc1c(NC(=O)C(C)N2CC(C)OC(C)C2)c(=O)n(-c2ccccc2)n1C (stereo not drawn)	.	.	.	.	.	.
